According to the supplement of paper PMC12350171:
Counter-ions that a name gives are not always drawn.

What was measured:
Conditions in all cases: 20 µM
[1] = system: Salmonella enterica typhimurium; assay: growth AUC normalised to DMSO control (fraction of control); higher = less growth inhibition, active = hit call of the paper
Procedure, shortened: (§1)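 For the AUC endpoint, growth curves were integrated by the trapezoidal rule up to the exponential-to-stationary transition and normalised to DMSO controls on the same plate. The curves came from OD578 readings taken hourly for 24 h, in three biological replicates. Pathogens had been passaged anaerobically twice and inoculated at an OD578 of 0.01 into pre-reduced mGAM plates carrying 20 μM compound and 1% DMSO, sealed with breathable membranes. Medium for Haemophilus parainfluenzae also contained hemin and NAD.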

[2] = system: Shigella flexneri; assay: as above
Procedure, shortened: as §1

[3] = system: Vibrio cholerae; assay: as above
Procedure, shortened: as §1

[4] = system: Yersinia pseudotuberculosis; assay: as above
Procedure, shortened: as §1

[5] = system: P. vulgatus RND KO; assay: growth AUC normalised to DMSO control (median) (fraction of control); higher = less growth inhibition, active = hit call of the paper
Procedure, shortened: (§2)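 Area under the growth curve, calculated by the trapezoidal rule up to entry into stationary phase, was normalised to vehicle wells on the same plate. Strains had been passaged twice overnight without oxygen and then grown in mGAM in 96-well plates from OD578 0.01, each with an approved-drug library compound at 20 μM in 1% DMSO. OD578 was read hourly over 24 h in an anaerobic incubator, and the median of three biological replicates is given.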

[6] = system: P. vulgatus WT; assay: as above
Procedure, shortened: as §2

[7] = system: S. enterica typhimurium WT; assay: as above
Procedure, shortened: as §2

[8] = system: S. enterica typhimurium tolC KO; assay: as above
Procedure, shortened: as §2

Measured: growth AUC normalised to DMSO control
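For growth AUC normalised to DMSO control (median) in this document: active when median AUC fell below 0.1.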

CN1Cc2c(N)cccc2C(c2ccccc2)C1 (stereo not given) [Nomifensine maleate]
inactive: [1] 0.977 | [2] 1.01 | [3] 0.961 | [4] 0.94 | [5] 1 | [6] 0.987 | [7] 0.997 | [8] 1

CCC(=O)[C@@]1(C)[C@H](C)C[C@H]2[C@@H]3CCC4=CC(=O)C=C[C@]4(C)[C@H]3[C@@H](O)C[C@@]21C [Rimexolone]
inactive: [1] 1.01 | [2] 1.01 | [3] 1.01 | [4] 0.997 | [5] 1.03 | [6] 1.07 | [7] 1 | [8] 0.999

CC(=O)[C@H]1CC[C@H]2[C@@H]3C[C@H](C)C4=CC(=O)CC[C@]4(C)[C@H]3[C@@H](O)C[C@]12C [Medrysone]
inactive: [1] 0.994 | [2] 0.962 | [3] 0.974 | [4] 0.991 | [5] 0.997 | [6] 1.02 | [7] 1.01 | [8] 0.976

NS(=O)(=O)c1cc2c(cc1Cl)N=CNS2(=O)=O [Chlorothiazide]
inactive: [1] 1.01 | [2] 0.998 | [3] 1.02 | [4] 1.01 | [5] 1.03 | [6] 1.07 | [7] 1.01 | [8] 1.01

CCCCc1nc(Cl)c(CO)n1Cc1ccc(-c2ccccc2-c2nnn[nH]2)cc1 [Losartan]
inactive: [1] 1.03 | [2] 1.03 | [3] 1.04 | [4] 1.02 | [5] 0.974 | [6] 0.977 | [7] 1 | [8] 0.995

Cc1nc2n(c(=O)c1CCN1CCC(c3noc4cc(F)ccc34)CC1)CCCC2 [Risperidone]
inactive: [1] 1 | [2] 0.997 | [3] 0.995 | [4] 1 | [5] 1.03 | [6] 1.03 | [7] 0.997 | [8] 0.993

CC(=O)OCC(=O)[C@@]1(O)[C@H](C)C[C@H]2[C@@H]3CCC4=CC(=O)C=C[C@]4(C)[C@@]3(F)[C@@H](O)C[C@@]21C [Dexamethasone acetate]
inactive: [1] 1 | [2] 1 | [3] 1 | [4] 0.999 | [5] 0.993 | [6] 1.02 | [7] 1.01 | [8] 0.998

CCCCC1C(=O)N(c2ccccc2)N(c2ccccc2)C1=O [Phenylbutazone]
inactive: [1] 1.01 | [2] 0.991 | [3] 0.973 | [4] 1.01 | [5] 1.03 | [6] 1.07 | [7] 1 | [8] 0.964

CC1=C(CC(=O)O)c2cc(F)ccc2/C1=C\c1ccc([S+](C)[O-])cc1 (stereo not given) [Sulindac]
inactive: [1] 0.976 | [2] 0.994 | [3] 1.01 | [4] 1.03 | [5] 0.996 | [6] 0.968 | [7] 1 | [8] 0.984

CN1CCC(=C2c3ccccc3CC(=O)c3sccc32)CC1 [Ketotifen fumarate]
inactive: [1] 1.01 | [2] 0.999 | [3] 0.985 | [4] 1.01 | [5] 0.979 | [6] 0.997 | [7] 1.01 | [8] 0.999

CC(=O)SCC(Cc1ccccc1)C(=O)NCC(=O)OCc1ccccc1 (stereo not given) [Racecadotril]
inactive: [1] 1 | [2] 1 | [3] 1 | [4] 1.01 | [5] 1.06 | [6] 1.05 | [7] 1 | [8] 0.963

C#C[C@]1(O)CC[C@H]2[C@@H]3[C@H](C)CC4=C(CCC(=O)C4)[C@H]3CC[C@@]21C [Tibolone]
inactive: [1] 0.999 | [2] 0.971 | [3] 0.974 | [4] 1 | [5] 0.963 | [6] 0.994 | [7] 1 | [8] 0.986

CC(=O)/N=c1/sc(S(N)(=O)=O)nn1C [Methazolamide]
inactive: [1] 0.99 | [2] 1.04 | [3] 1.05 | [4] 0.979 | [5] 1.07 | [6] 1.06 | [7] 1.01 | [8] 1.02

O=C(O)c1cn(C2CC2)c2cc(N3CCNCC3)c(F)cc2c1=O [Ciprofloxacin hydrochloride monohydrate]
inactive: [6] 0.679
active: [1] 0.00833 | [2] 0.0218 | [3] 0.0273 | [4] 0.0762 | [5] 0.0296 | [7] 0.00642 | [8] 0.00798

COc1cc(OC)c(C(=O)CCCN2CCCC2)c(OC)c1 [Buflomedil hydrochloride]
inactive: [1] 1 | [2] 0.997 | [3] 0.997 | [4] 1.01 | [5] 0.997 | [6] 0.994 | [7] 0.995 | [8] 1

N[C@@H](C(=O)N[C@@H]1C(=O)N2C(C(=O)O)=C(Cl)CS[C@H]12)c1ccccc1 [Cefaclor hydrate]
active: [1] 0.492 | [2] 0.153 | [4] 0.209
inactive: [3] 1.03 | [5] 1.04 | [6] 1.05 | [7] 1.07 | [8] 1.01

CC(=O)Oc1cccc2c1C(=O)c1c(OC(C)=O)cc(C(=O)O)cc1C2=O [Diacerein]
inactive: [1] 1 | [2] 0.997 | [4] 1.01 | [6] 0.324 | [7] 0.995 | [8] 0.38
active: [3] 0.784 | [5] 0.0327

CC1(C)OC(=O)NC1=O [Dimethadione]
inactive: [1] 0.972 | [2] 0.995 | [3] 1.01 | [4] 0.998 | [5] 1.02 | [6] 1 | [7] 0.99 | [8] 0.997

NC[C@H]1O[C@H](O[C@H]2[C@H](O)[C@@H](O[C@H]3O[C@H](CO)[C@@H](O)[C@H](N)[C@H]3O)[C@H](N)C[C@@H]2N)[C@H](N)C[C@@H]1O [Tobramycin]
inactive: [3] 0.97 | [5] 1.03 | [6] 1.05 | [7] 0.969 | [8] 0.995
active: [1] 0.888 | [2] 0.794 | [4] 0.107

C[C@]12CC[C@H]3C(=CCc4cc(O)ccc43)[C@@H]1CCC2=O [Equilin]
inactive: [1] 1.01 | [2] 0.993 | [3] 0.99 | [4] 1.01 | [5] 0.993 | [6] 0.991 | [7] 1 | [8] 0.95

Oc1ncnc2[nH]ncc12 [Allopurinol]
inactive: [1] 0.996 | [2] 1.03 | [3] 1.02 | [4] 1 | [5] 1.03 | [6] 1.04 | [7] 0.999 | [8] 0.99

CCOc1cc(CC(=O)N[C@@H](CC(C)C)c2ccccc2N2CCCCC2)ccc1C(=O)O [Repaglinide]
inactive: [1] 1.03 | [2] 1.06 | [3] 1.07 | [4] 1.02 | [5] 0.956 | [6] 1.01 | [7] 1.01 | [8] 0.981

CCC(C)n1ncn(-c2ccc(N3CCN(c4ccc(OCC5COC(Cn6cncn6)(c6ccc(Cl)cc6Cl)O5)cc4)CC3)cc2)c1=O (stereo not given) [Itraconazole]
inactive: [1] 1.01 | [2] 1.03 | [3] 1.04 | [4] 0.998 | [5] 1.1 | [6] 1.1 | [7] 1.02 | [8] 1

O=C1CC2(CCCC2)CC(=O)N1CCCCN1CCN(c2ncccn2)CC1 [Buspirone hydrochloride]
inactive: [1] 1.01 | [2] 1.08 | [3] 1.04 | [4] 1 | [5] 1.12 | [6] 1.11 | [7] 0.986 | [8] 0.979

COc1cc2nc(N3CCN(C(=O)C4COc5ccccc5O4)CC3)nc(N)c2cc1OC (stereo not given) [Doxazosin mesylate]
inactive: [1] 0.974 | [2] 0.985 | [3] 0.942 | [4] 0.996 | [5] 0.949 | [6] 0.916 | [7] 0.994 | [8] 0.952

Nc1ccc(S(N)(=O)=O)cc1 [Sulfanilamide]
inactive: [1] 1.03 | [2] 1.04 | [3] 1.05 | [4] 1.01 | [5] 1.03 | [6] 1.06 | [7] 0.993 | [8] 1

COc1ccc(CC2c3cc(OC)c(OC)cc3CC[N+]2(C)CCC(=O)OCCCCCOC(=O)CC[N+]2(C)CCc3cc(OC)c(OC)cc3C2Cc2ccc(OC)c(OC)c2)cc1OC (stereo not given) [Atracurium besylate]
inactive: [1] 1 | [2] 1.05 | [3] 1.01 | [4] 1 | [5] 1.04 | [6] 1.04 | [7] 0.983 | [8] 1.01

Nc1nc(=O)c2c([nH]1)NC[C@@H](CNc1ccc(C(=O)N[C@@H](CCC(=O)O)C(=O)O)cc1)N2C=O [Folinic acid calcium salt]
inactive: [1] 1 | [2] 0.999 | [3] 1.01 | [4] 1 | [5] 1.01 | [6] 1.04 | [7] 1 | [8] 1

OC(c1cc(C(F)(F)F)nc2c(C(F)(F)F)cccc12)C1CCCCN1 (stereo not given) [Mefloquine hydrochloride]
inactive: [1] 0.997 | [2] 0.975 | [3] 1 | [4] 0.99 | [5] 0.719 | [6] 0.777 | [7] 0.998 | [8] 0.948

CC1(C)S[C@@H]2[C@H](NC(=O)[C@H](N)c3ccc(O)cc3)C(=O)N2[C@H]1C(=O)O [Amoxicillin]
active: [1] 0.00744 | [2] 0.0257 | [3] 0.68 | [4] 0.0346 | [5] 0.0144 | [6] 0.0118 | [7] 0.00737 | [8] 0.00653
